Experimental data as given in the supplement of paper PMC13380429.

Tested on: Vero E6 infected with SARS-CoV-2
Assay: inhibition of SARS-CoV-2 cytopathic effect; higher = more antiviral protection, active = above 15
Conditions: 48 h

Measured: inhibition of SARS-CoV-2 cytopathic effect

CC(C)Oc1ccc(-c2nc(-c3cccc4c3CC[C@@H]4NCCO)no2)cc1C#N [ozanimod]
active: 10000 nM 59.2%
inactive: 1 nM -1.23% | 8.33 nM -0.27% | 100 nM 2.87% | 833.33 nM 0.63%

C[C@@H]1CN([C@H]2CC[C@](C#N)(c3ccc(F)cc3)CC2)CC[C@]1(C(=O)O)c1ccccc1 [levocabastine]
inactive: 1 nM 1.53% | 8.33 nM 0.57% | 100 nM -0.86% | 833.33 nM 1.81% | 10000 nM -0.71%

CSCC[C@H](NC(=O)[C@H](CC(C)C)NC(=O)CNC(=O)[C@H](Cc1ccccc1)NC(=O)[C@H](Cc1ccccc1)NC(=O)[C@H](CCC(N)=O)NC(=O)[C@H](CCC(N)=O)NC(=O)[C@@H]1CCCN1C(=O)[C@H](CCCCN)NC(=O)[C@@H]1CCCN1C(=O)[C@@H](N)CCCN=C(N)N)C(N)=O [substance-P]
inactive: 1 nM -5.5% | 8.33 nM -11.3% | 100 nM -9.37% | 833.33 nM -10.4% | 10000 nM -5.64%

CC(C)C(=O)OC[C@H]1O[C@@H](n2ccc(N)nc2=O)[C@](C)(F)[C@@H]1OC(=O)C(C)C [mericitabine]
inactive: 1 nM -0.35% | 8.33 nM -2.22% | 100 nM 2.05% | 833.33 nM -0.85% | 10000 nM 1.88%

O=C(c1cc(S(=O)(=O)Nc2ccccc2F)c(F)cc1Cl)N1CCN2CCC[C@@H]2C1
inactive: 1 nM 1.66% | 8.33 nM 2.06% | 100 nM 1.64% | 833.33 nM 8.06% | 10000 nM -1.59%

CCC(CC)Nc1cc(C)nc(Oc2c(C)cc(C)cc2C)c1C
inactive: 1 nM -0.56% | 8.33 nM 0.65% | 100 nM -1.28% | 833.33 nM 0.01% | 10000 nM -1.59%

OCc1ccc(CO)o1 [2,5-furandimethanol]
inactive: 1 nM -0.97% | 8.33 nM 0.38% | 100 nM 0.27% | 833.33 nM 2.21% | 10000 nM 0.97%

N=C(NCCC[C@H](N)C(=O)O)N[N+](=O)[O-] [NG-nitro-arginine]
inactive: 1 nM 4.03% | 8.33 nM -0.95% | 100 nM -0.93% | 833.33 nM 0.27% | 10000 nM -0.46%

COc1ncc(-c2ccc3c(Nc4cc(Oc5cc(F)cc(F)c5)cc(C(=O)O)c4)c(S(=O)(=O)NC4CC4)cnc3c2)c(OC)n1
inactive: 1 nM 0.82% | 8.33 nM 2.2% | 100 nM 0.69% | 833.33 nM 2.71% | 10000 nM 1.3%

CCn1cc(C(=O)O)c(=O)c2cc(F)c(N3CCNC(C)C3)c(F)c21 (stereo not given) [lomefloxacin]
inactive: 1 nM 0.57% | 8.33 nM -0.12% | 100 nM -1.13% | 833.33 nM 0.73% | 10000 nM -1.41%

CN1CCN(C2=Cc3ccccc3Oc3ccc(Cl)cc32)CC1
inactive: 1 nM 1.06% | 8.33 nM 0.31% | 100 nM -0.45% | 833.33 nM -1.6% | 10000 nM -1.46%

Oc1cc2c(cc1O)C(c1ccccc1)CNCC2 (stereo not given)
inactive: 1 nM 3.06% | 8.33 nM 1.73% | 100 nM 1.53% | 833.33 nM 1.32% | 10000 nM 0.48%

CCOCOC[C@H](C[C@H](C)C(=O)NO)NC(=O)c1ccc(Oc2ccccc2)cc1
inactive: 1 nM 4.15% | 8.33 nM 13.5% | 100 nM 5.33% | 833.33 nM -3.29% | 10000 nM -6.18%

N#Cc1ccc2[nH]c(O)c(-c3ccc(CN4CCOCC4)cn3)c2c1
inactive: 1 nM -0.78% | 8.33 nM -0.13% | 100 nM -0.01% | 833.33 nM 4.77% | 10000 nM 11.4%

Cc1cc(Cn2nnc3c(-c4ccco4)nc(N)nc32)ccc1N [vipadenant]
inactive: 1 nM 3.17% | 8.33 nM 2.89% | 100 nM 2.73% | 833.33 nM -0.18% | 10000 nM 0.65%

C[C@@H]1C[C@@H]([C@H](O)CC2CC(=O)NC(=O)C2)C(=O)[C@@H](C)C1 [cycloheximide]
inactive: 1 nM 2.12% | 8.33 nM 2.86% | 100 nM 6.34%
active: 833.33 nM 27.6% | 10000 nM 17.4%

C=CC(=O)Nc1cccc(Nc2nc(Nc3ccc(OCCOC)cc3)ncc2F)c1
inactive: 1 nM -0.6% | 8.33 nM 2.81% | 100 nM 0.54% | 833.33 nM -6.55% | 10000 nM -11.3%
